# Pol eta inh: qHTS for Inhibitors of Polymerase Eta | DNA polymerase eta (Homo sapiens), Q9Y253 | recombinant Pol eta, fluorescent DNA replication assay | Potency, µM (top dose mostly 114 µM), inactives show top-dose activity change, negative = inhibition, actives largely listed as inhibitors | 390,000 compounds, 1.2% hits; further: potency means the concentration at half of the fitted maximal effect; on the % scale 0 is the no-effect control and ±100 the full control effect
#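 Pol eta at 10 nM preincubated with compounds 15 min at room temperature; reaction started with fluorescent substrate (50 nM final) and read kinetically at 0 and 10 min.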
# Pol iota inh: qHTS for Inhibitors of Polymerase Iota; 390,000 compounds, 1% hits; Pol iota fluorescent replication assay, 10 min; Potency, µM (top dose mostly 115 µM), without a hit: at the highest dose activity, negative = inhibition, usual class: inhibitors; further: potency means the concentration at half of the fitted maximal effect
#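 Pol iota at 10 nM preincubated 15 min with compounds at room temperature; reaction started with fluorescent substrate, 50 nM final. Fluorescence read kinetically at 0 and 10 min; buffer-only wells as negative control.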
# WRN inhibitor: qHTS for Inhibitors of WRN Helicase. Bifunctional 3'-5' exonuclease/ATP-dependent helicase WRN (Homo sapiens), Q14191. WRN helicase unwinding, fluorescent forked duplex, kinetic. Potency, µM (series often up to 114 µM), inactives show at the highest dose activity change, negative = inhibition, hits mostly inhibitors. 360,000 compounds, 0.46% hits. AID 651768, 2012; further: potency means the concentration at half of the fitted maximal effect; on the % scale 0 is the no-effect control and ±100 the full control effect; nearly all actives have a fitted effect of over 55% in size
#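 Fluorescence dequenching readout, ex 525 nm/em 598 nm, kinetic mode: forked duplex DNA (100 nM final) with adjacent fluorophore and quencher unwound by WRN (20 nM final) with 2 mM ATP. Compound preincubation 15 min, room temperature.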
# Pol beta inh: qHTS Assay for Inhibitors of DNA Polymerase Beta. P06746. Pol beta primer extension/strand displacement, fluorescence kinetic. Potency, µM (titrated, usually from 114 µM), for the others: top-dose activity change, negative = inhibition, actives largely listed as inhibitors. 340,000 compounds, 1.3% hits. AID 485314, 2010; further: potency means the concentration at half of the fitted maximal effect; on the % scale 0 is the no-effect control and ±100 the full control effect
#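 Preincubation: enzyme (10 nM) with compound, 15 min, RT. Reaction: substrate added to 50 nM final. Reads: 0 and 10 min. Analysis: normalized, Hill fit.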
# POLK inh: qHTS for Inhibitors of Polymerase Kappa | DNA polymerase kappa (Homo sapiens), Q9UBT6 | purified Pol kappa, fluorescent DNA synthesis assay, 10 min | Potency, µM (titrated, usually from 107 µM), for inactives: top-dose activity, negative = inhibition, usual class: inhibitors | 400,000 compounds, 0.53% hits | AID 588579, 2011; further: potency means the concentration at half of the fitted maximal effect; on the % scale 0 is the no-effect control and ±100 the full control effect
#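 Enzyme at 10 nM met test compounds for 15 min at room temperature. Substrate addition (50 nM final) began the reaction, which was monitored by fluorescence at 0 and 10 min.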
# PI5P4K alpha inh: qHTS for Inhibitors of phosphatidylinositol 5-phosphate 4-kinase (PI5P4K); PI5P4Kalpha enzyme, ADP-Glo luminescence, 60 min; hits give low values; max response, %; 330,000 compounds, 1.2% hits; AID 652105, 2013; active means max response of -50% or lower; inconclusive means between -30% and -50%; inactive means -30% or higher; further: value at the top dose of about 77 µM; on the % scale 0 is the no-effect control and ±100 the full control effect
# Target sequence (P48426 whole entry, looked up): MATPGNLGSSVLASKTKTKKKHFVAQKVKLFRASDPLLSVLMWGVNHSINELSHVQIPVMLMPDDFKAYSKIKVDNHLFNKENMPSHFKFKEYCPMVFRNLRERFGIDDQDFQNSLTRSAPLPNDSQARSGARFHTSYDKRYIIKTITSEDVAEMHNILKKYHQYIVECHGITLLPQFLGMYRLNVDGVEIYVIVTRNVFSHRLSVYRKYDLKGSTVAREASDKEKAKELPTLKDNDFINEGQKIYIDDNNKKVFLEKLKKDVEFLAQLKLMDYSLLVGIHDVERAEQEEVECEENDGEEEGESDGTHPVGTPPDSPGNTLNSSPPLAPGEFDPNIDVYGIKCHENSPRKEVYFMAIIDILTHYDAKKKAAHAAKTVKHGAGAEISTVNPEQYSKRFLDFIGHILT
#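 Compounds were pin-transferred onto PI5P4Kalpha and substrate in HEPES pH 7.4 buffer with EGTA, CHAPS and 5% DMSO. ATP (5 microM final) started the reaction, which ran 60 minutes at room temperature before ADP-Glo detection.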
# The depositor's hits bear a star; ? = inconclusive; . = no result shown; ! = not active in a repeat; [ ] = another dose, or the depositor's remark. An excerpt weighted towards active compounds, which were near 2.8% of everything screened. Unless noted, the call rests on the fitted dose curve; in most records, active means well fitted curve in the direction sought with a large enough effect; inconclusive means small, poorly fitted or top-dose-only effect, or another doubt; inactive means no such curve, though single readings can be large; an effect the other way counts as inactive or inconclusive.
SMILES,Pol eta inh,Pol iota inh,WRN inhibitor,Pol beta inh,POLK inh,PI5P4K alpha inh
CC(C)OC(=O)C1Cc2ccccc2CN1S(=O)(=O)c1cccs1 (stereo unspecified),?,?,-2%[11.6 µM],32µM*,-31%,-11
O=C(CCc1nc2sc3c(c2c(=O)[nH]1)CCCC3)NCCc1ccc(Cl)cc1,-6%,.,-6%,.,.,?
Cc1[nH][nH]c(=O)c1C(c1c(C)[nH][nH]c1=O)c1cn(Cc2ccc(F)cc2)c2ccccc12,-11%,2.2µM*,-5%[11.6 µM],0%,-7%,-26
O=C(O)C1CCCC1,.,?,.,.,28µM*,.
CSC1=NSC2=NC(=O)/C(=C/c3coc4ccc(O)cc4c3=O)C(=N)N12,3.2µM*,?,45µM*,25µM*,40µM*,-74*
O=C(CSc1oc(-c2ccco2)nc1S(=O)(=O)c1ccc(Cl)cc1)c1ccc(Cl)cc1,-3%,?,.,1%,50µM*,.
Cc1nn(-c2ccccc2)c(C)c1C(=O)NCc1cccs1,-13%,28%,2%,47%,4%,4
CC(=O)N1CCc2c(sc(NC(=O)CN3C(=O)c4ccccc4C3=O)c2C(N)=O)C1,0%,?,-3%,6%,-14%,-77*
O=C(N/N=C/C=C/c1ccco1)/C(=C/c1ccccc1)NC(=O)c1ccccc1,79µM*,13µM*,-14%,2%,?,-57*
Cc1cc(C(=O)N/N=C/c2ccc(-c3ccccc3Cl)o2)n[nH]1,?,-55%,-22%,10µM*,?,-10
CCOC(=O)Cc1csc(NC(=O)CSc2nc(-c3ccccc3)c(C#N)c(=O)[nH]2)n1,-7%,-9%,-4%,14%,3%,-65*
Cc1cc(=S)nc(-c2ccccn2)[nH]1,-14%,181%,-21%,0%,-13%,-8
O=C(c1ccc(Cl)c(S(=O)(=O)Nc2ccccc2C(=O)N2CCc3ccccc3C2)c1)N1CCc2ccccc2C1,40µM*,32%,-9%[11.6 µM],13%,-33%,3
CCCCCCn1cnc2c(c1=O)c1nc3ccccc3nc1n2/N=C/c1ccco1,?,?,-35%,45µM*,-17%,-3
O=C(O)c1ccc(C[n+]2c(-c3ccccc3)csc2Nc2ccccc2)cc1,?,-17%,-2%,24%,-7%,1
C/C(CC(=O)N1CCCC1)=N\NC(=O)c1cc2ccccc2cc1O,-8%,79µM*,-4%,-74%,?,?
O=C(Cn1c(=O)oc2ccccc21)Nc1n[nH]c(=S)s1,-14%,27%,-6%,-10%,-38%,-79*
CCOc1cccc(CNc2ccc(O)cc2)c1OCc1ccc(Cl)cc1,50µM*,11µM*,?,12%,-21%,-13
COc1cccc(CNC(=O)Cc2ccc(NC(=O)N3CCCCc4ccccc43)cc2)c1OC,-9%,21%,.,-3%,-4%,.
C#CCOCCOCCOCCNc1nc(N2CCN(C(=O)CCCCCCCCCCNC(=O)[C@@H]([C@H](C)O)n3cc(C)nn3)CC2)nc(N2CCN(C(=O)CCCCCCCCCCNC(=O)[C@@H]([C@H](C)O)n3cc(C)nn3)CC2)n1,-12%,?,2%,.,-23%,6
COc1ccc(CN2CC[C@H]3C=CC[C@@H](C(=O)NC4CCCCC4)[C@H]3C2=O)cc1OC,.,?,.,.,-22%,.
Cc1cc(=O)oc2cc(Oc3ncccc3[N+](=O)[O-])ccc12,-8%,97%,3%,?,-10%,-25
CC1CCCC(NC(=O)C2N(CCCN3CCCC3)C(=O)C3C(C(=O)Nc4ccc(Cl)cc4)C4C=CC32O4)C1C (stereo unspecified),-13%,-16%,5%[57.1 µM],19%,-2%,-1
C#CCOCCOCCOCCNc1nc(N2CCN(C(=O)CCCCCCCCCCNC(=O)[C@H](CCCCN)n3cc(C[C@@H](C)CC)nn3)CC2)nc(N2CCN(C(=O)CCCCCCCCCCNC(=O)[C@@H]([C@H](C)O)n3cc(C)nn3)CC2)n1,79µM*,24%,50µM*,.,3%,?
Cc1ccc(CNC(=O)c2ccc3c(=O)n4c(-c5ccc(C)cc5)csc4nc3c2)cc1,-3%,2%,2%,2%,-12%,10
SMILES,Pol eta inh,Pol iota inh,WRN inhibitor,Pol beta inh,POLK inh,PI5P4K alpha inh
COc1ccc(S(=O)(=O)N2CCN(CC(=O)c3ccc(O)c(O)c3)CC2)cc1,?,?,-6%[11.6 µM],?,32µM*,5
CCn1cc(C(=O)NCCOC)c(=O)c2cc(S(=O)(=O)N3CCOCC3)ccc21,-5%,12%,.,23%,8%,.
CCCCOCC(O)Cn1c(C)nc2ccccc21 (stereo unspecified),9%,14%,-4%,7%,-8%,.
Cc1onc(-c2ccccc2Cl)c1C(=O)NCCn1c(C)cc2ccccc21,?,?,79µM*,?,-13%,-12
Cc1ccc(NC(=O)CN2C(=O)CSC2=O)cc1,3%,5%,-4%,16%,-4%,0
Cc1nn(Cc2ccc(Cl)cc2)c(C)c1NC(=O)c1cc(-c2ccco2)on1,6%,-22%,-4%,1%,-30%,-22
CCN(C(=O)COC(=O)c1ccc([N+](=O)[O-])o1)C1CCCCC1,89µM*,?,18%,.,?,-4
Cc1cc(NC(=O)C(C)SCC(=O)Nc2nnc(CC(C)C)s2)no1 (stereo unspecified),-8%,34%,8%,.,1%,-4
O=c1cc(-c2ccc(O)cc2)oc2c1ccc1ccccc12,56µM*,-18%,-30%,.,11%,3
O=C(Cc1ccccc1)Nc1cccc([N+](=O)[O-])c1,9%,-4%,-2%,-8%,0%[60.1 µM],0
O=C1N=c2ccccc2=C1c1sc(=O)[nH]c1O,-4%,-13%,-8%,6%,-25%,-87*
CC(=O)N1CCOc2cc(S(=O)(=O)Nc3cccc(C(F)(F)F)c3)c(Cl)cc21,-12%,?,.,?,6%,.
CCOc1ccc(NC(=O)CN(C)C(=O)Cc2c(C)nc3ccccc3c2C)cc1OCC,?,-18%,-28%,22µM*,-18%,?
O=C(O)c1ccc(NC(=S)NC(=O)c2ccc(-c3ccccc3)cc2)cc1,-29%,43%,-34%,16%,-18%,-55*
Cc1ccc(-c2cc(C(=O)NC3=NCCS3)c3cc(Br)ccc3n2)o1,.,.,.,79µM*,.,.
N#CC1=C2SCN(Cc3ccco3)CN2C(=O)CC1c1ccccc1F (stereo unspecified),-5%,6%,-6%,-3%,1%,.
